Results filed as inconclusive are left out. Activity calls are given as the source filed them. The call rests on the fitted dose curve; in most records, active means well fitted inhibition curve with a large enough effect; inconclusive means small, poorly fitted or top-dose-only effect; inactive means no such curve, though single readings can be large or run the other way.
Molecular target: Retinaldehyde dehydrogenase 3 (Homo sapiens) (UniProt P47895)
Experiment: qHTS for Inhibitors of the Aldehyde Dehydrogenase Family (ALDH1A3) Confirmatory screens (AID 2061311); further: nearly all actives have a fitted effect of over 60% in size
Details: ALDH inhibition qHTS; series mostly up to 46 µM
Potency means the concentration at half of the fitted maximal effect.

| SMILES | Potency |
| --- | --- |
| COc1cc(O)ccc1OCCNCC(O)COc1cccc2[nH]c3ccccc3c12 (stereo not given) | 12.7 µM (active) |
| N#CN1CCC(NS(=O)(=O)c2ccc(C(F)(F)F)cc2)CC1 | inactive |
| CN(C)c1cccc(-c2cnc(N3CCC(C(N)=O)CC3)nc2)c1 | 22.5 µM (active) |
| CN(C)c1cnc2c(O)ccc(C(=O)O)c2c1 | 8.96 µM (active) |
| Cc1ccc(NS(=O)(=O)c2cc3c(cc2N2CCC2)NC(=O)CC3)cc1C | inactive |
| Cc1ccc(CNc2ccc(N3CCNCC3)cc2)cc1 | 14.2 µM (active) |
| Oc1ccc(CNc2cc(Cl)ccn2)c2cccnc12 | 3.57 µM (active) |
| O=C1Nc2ccccc2/C1=C\c1ccc([N+](=O)[O-])cc1 | 17.8 µM (active) |
| O=C1Nc2ccc(C(=O)c3ccco3)cc2/C1=C/c1cc(Cl)c(O)c(Cl)c1 | 14.1 µM (active) |
| C/C=C/c1ccc2oc(-c3ccc(O)c(OC)c3)c(C)c2c1 | 1.01 µM (active) |
| Cc1noc(C)c1S(=O)(=O)Nc1cnccc1C(=O)Nc1nc(-c2ccccc2)cs1 | inactive |
| CC(C)(C)OC(=O)N[C@@H](Cc1ccc(O[S+](=O)([O-])c2cccnc2)cc1)C(=O)N1CCN(c2ccccc2)CC1 | 28.3 µM (active) |
| O=C(C(NS(=O)(=O)c1ccc2[nH]c(=O)ccc2c1)c1cccc(C(F)(F)F)c1)N(Cc1ccco1)Cc1cccs1 (stereo not given) | 25.2 µM (active) |
| Cc1ccnc(NC(=S)N[C@@H]2CCN(c3cccc(C(F)(F)F)c3)C2)c1 | inactive |
| CNS(=O)(=O)c1ccc(Cc2c(-c3cccc(-c4ccccc4)c3)[nH]n(-c3nc(C(=O)O)cs3)c2=O)cc1 | 4 µM (active) |
| O=C(O)c1ccc(O)c2ncc(NC3CCNC3)cc12 (stereo not given) | inactive |
| O=[S+]([O-])(Nc1nccs1)c1ccc(NCc2cc(F)cc(Cl)c2O)cc1 | inactive |
| CCN(CC)C(=O)CC(c1ccc2c(c1)OCO2)c1c(O)cc(OC)cc1OC (stereo not given) | inactive |
| CC(=O)Nc1sc2c(c1-c1ccc(N3CCN(C(C)=O)CC3)nc1)CCNC2 | 12.7 µM (active) |
| CC(=O)N1CCN(c2ccc(NCc3cccc(C)c3)cc2)CC1 | 20.1 µM (active) |

| SMILES | Potency |
| --- | --- |
| N[C@@H]1CCN(c2cnc3c(O)ccc(C(=O)O)c3c2)C1 | 12.7 µM (active) |
| Cc1ccc(S(=O)(=O)Nc2cccc3ccc[n+](C)c23)cc1 | 10.1 µM (active) |
| CCC(=O)NC(c1ccco1)c1cc(Br)c2cccnc2c1O (stereo not given) | 12.7 µM (active) |
| Cc1ccc(NC(=O)CN2C(=O)N/C(=C\c3ccco3)C2=O)cc1 | 4.49 µM (active) |
| C=CCNc1nnc(-c2cccc3ccccc23)o1 | 10.1 µM (active) |
| NNc1ccc(NC(=O)c2cccs2)cn1 | 11.3 µM (active) |
| CC(C)(C)OC(=O)N1CCN(c2ccc(NCc3occc3-c3ccc(C#N)cc3)cc2)CC1 | 20.1 µM (active) |
| c1c[nH]c(C2CCN(c3ncc(-c4ccc5c(c4)OCCCO5)s3)CC2)n1 | 5.04 µM (active) |
| Cc1ccc2nc3sc(C(=O)N4CCOCC4)cc3cc2c1 | 25.2 µM (active) |
| CC(=O)N1CCN(c2ccc(NCc3ccccc3)cc2)CC1 | 12.7 µM (active) |
| CNc1ncc(-c2cccc3ccccc23)o1 | 25.2 µM (active) |
| Cc1occc1-c1ccc2ncnc(NCc3ncc[nH]3)c2c1 | 4 µM (active) |
| COc1ccc(-c2ccc(=O)n(CC(=O)NCCc3ccccc3)n2)cc1 | 1.58 µM (active) |
| COc1ccc(CNc2ccc(S(=O)(=O)Nc3nccs3)cc2)cc1O | 5.65 µM (active) |
| Oc1cc(NCc2ccc(F)cc2)cc2cccnc12 | 1.59 µM (active) |
| Nc1cccc(CNc2ccc(S(=O)(=O)Nc3nccs3)cc2)c1O | 10.1 µM (active) |
| COc1ccc(Nc2cc(O)c3ncccc3c2)cc1 | 0.0357 µM (active) |
| CN1CCN(c2ccc(NC(=O)c3cccs3)cn2)CC1 | 22.5 µM (active) |
| O=C1CCCC2=C1C1(CCC1)N=C(Nc1nc3ccccc3o1)N2 | 12.7 µM (active) |
| Oc1cccc2cc(NCc3ccccc3F)cnc12 | 7.12 µM (active) |
